Key:
Experiment in all cases: PBM binding z-score (relative to random genomic background probes); higher = stronger binding; sequences stand for … in GC…GCGATTGACAGCGTAGAATGAAGG
[1] = system: FXR:RXRa (NR concentration 270 nM, RXRa partner concentration 90 nM)
Summary of the method: (§1)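 Binding buffer was PBS pH 7.4 with 2% milk, 0.02% Triton X-100, 1 mM DTT, 0.2 mg/mL BSA and 0.4 mg/ml salmon testes DNA. In it, ligand-free nuclear receptor dimers were incubated 1 h on custom Agilent 4×180K protein-binding microarrays carrying double-stranded probes. Antibodies against each partner (one per run) detected binding, and z-scores were calculated against random background probes after regression normalization of scanned fluorescence.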

[2] = system: LXRa:RXRa (NR concentration 270 nM, RXRa partner concentration 90 nM)
Summary of the method: as §1

[3] = system: LXRa homodimer (NR concentration 270 nM)
Summary of the method: as §1

[4] = system: LXRb:RXRa (NR concentration 270 nM, RXRa partner concentration 90 nM)
Summary of the method: as §1

[5] = system: LXRb homodimer (NR concentration 270 nM)
Summary of the method: as §1

[6] = system: PPARa:RXRa (NR concentration 270 nM, RXRa partner concentration 90 nM)
Summary of the method: as §1

[7] = system: PPARg:RXRa (NR concentration 180 nM, RXRa partner concentration 90 nM)
Summary of the method: as §1

[8] = system: PPARg:RXRa 270nM:90nM, anti-RXR (NR concentration 270 nM, RXRa partner concentration 90 nM)
Summary of the method: as §1

[9] = system: PPARg:RXRa 30nM:10nM, anti-RXR (NR concentration 30 nM, RXRa partner concentration 10 nM)
Summary of the method: as §1

[10] = system: PPARg:RXRa 90nM:30nM, anti-RXR (NR concentration 90 nM, RXRa partner concentration 30 nM)
Summary of the method: as §1

[11] = system: PPARg:RXRa DBDmut IVT, anti-RXR (DBD mutation: RXRa K156A/R161A, NR concentration 270 nM, RXRa partner concentration 90 nM)
Summary of the method: as §1

[12] = system: PPARg:RXRa IVT, anti-PPARg (NR concentration 270 nM, RXRa partner concentration 90 nM)
Summary of the method: as §1

[13] = system: PPARg DBDmut:RXRa IVT, anti-PPARg (DBD mutation: PPARg1 K132A/R137A, NR concentration 270 nM, RXRa partner concentration 90 nM)
Summary of the method: as §1

[14] = system: PPARg DBDmut IVT, anti-PPARg (DBD mutation: PPARg1 K132A/R137A, NR concentration 270 nM)
Summary of the method: as §1

[15] = system: PPARg homodimer (NR concentration 180 nM)
Summary of the method: as §1

[16] = system: PXR:RXRa (NR concentration 270 nM, RXRa partner concentration 90 nM)
Summary of the method: as §1

[17] = system: PXR homodimer (NR concentration 270 nM)
Summary of the method: as §1

[18] = system: RARa:RXR (NR concentration 270 nM, RXRa partner concentration 90 nM)
Summary of the method: as §1

[19] = system: RARa homodimer (NR concentration 270 nM)
Summary of the method: as §1

[20] = system: RARb:RXRa (NR concentration 270 nM, RXRa partner concentration 90 nM)
Summary of the method: as §1

Sequence	PBM binding z-score [1]	PBM binding z-score [2]	PBM binding z-score [3]	PBM binding z-score [4]	PBM binding z-score [5]	PBM binding z-score [6]	PBM binding z-score [7]	PBM binding z-score [8]	PBM binding z-score [9]	PBM binding z-score [10]	PBM binding z-score [11]	PBM binding z-score [12]	PBM binding z-score [13]	PBM binding z-score [14]	PBM binding z-score [15]	PBM binding z-score [16]	PBM binding z-score [17]	PBM binding z-score [18]	PBM binding z-score [19]	PBM binding z-score [20]
AGTCAAAGTTCATCTAGGTAACGTCAGATATGCT	6.97	6.1	5.62	4	1.91	4.87	6.42	6.54	3.63	5.58	1.33	4.32	2.61	1.98	5.02	5.36	7.19	4.41	2.97	4.96
TCATATAGGTAAAAGTTGAAAGTCGGTGTGGTAA	1.54	1.21	0.41	1.21	-0.0163	4.24	7.51	7.35	7.31	8.17	4.15	3.58	0.876	1.75	1.63	0.929	0.491	1.56	1.48	1.04
CCTAGTTGGTCAAGGTCAAACACGCTATAGGTAC	5.04	4.62	3.57	4.52	1.24	4.81	3.13	3.93	1.16	3.04	2.18	3.37	0.444	1.42	3.34	4.48	3.25	4.41	2.79	4.19
TGAATGAGGTAATAAGATCAGGGAACGTTGCAAA	-0.101	-0.238	-0.404	-0.279	-0.0513	0.529	0.563	0.725	0.309	0.427	0.356	1.03	0.129	-0.853	-0.59	-0.275	-0.242	-0.0415	-0.474	-0.231
CCTACTGGGCCATGAGGTCATTGATATCAACGTT	3.57	2.77	1.87	3.24	-0.168	4.19	4.59	4.66	2.55	4.53	4.24	5.54	0.512	-0.0861	2.41	4.71	3.85	4.49	0.257	2.91
CAAACTAGGTCAAGGTGAAAGTCGGTTTGTGCCA	3.92	2.88	0.394	1.93	0.139	5.18	8.7	7.35	6.13	7.28	8.58	8.62	2.55	1.53	1.47	1.65	0.138	2.19	0.4	4.2
CCTGACGGGTCACTGACAGGTTATAGCATTTGGA	4.19	3.46	0.214	2.64	-0.319	4.19	2.56	2.71	0.481	1.8	1.12	1.82	0.147	-0.292	3.03	3.08	-0.179	4.01	0.536	3.69
CCTAGCAGGCCAATCTGGGCCACTCAAGGCTTGA	-0.284	-0.644	-0.799	-1.18	-1.02	0.492	-0.0153	-0.364	-1.32	-1.08	2.99	2.85	-0.703	-1.73	-0.99	-1.04	-1.05	-1.11	-0.723	0.0812
CCTATTAGTTGACCATACGGGCAACCGAAGCTCG	0.382	0.294	0.419	0.323	0.519	-0.224	0.305	-0.0431	-0.298	-0.186	0.407	0.329	0.889	0.71	1.39	-0.0836	0.786	-0.218	1.26	0.631
GCGACTGGGGCAAAGCGGGTTACCATAAGGTTGG	0.373	-0.0696	-0.512	0.27	-0.709	1.42	1.15	1.47	-0.245	0.845	4.18	3.67	-0.432	-0.894	-0.11	0.293	-0.451	0.625	-0.887	0.922
CCTATTCGTTGACCATAAGGGCAACCGAAGCTCG	0.737	0.584	0.874	0.578	1.19	0.766	0.4	0.418	0.115	0.223	0.434	0.637	0.0621	0.266	1.7	0.841	0.82	1.41	1.43	1.82
AGTCAAAGTTCAGGACGAGGTAACGGAAAGCACG	3.52	3.93	0.925	1.77	0.134	3.46	4.45	4.88	1.83	3.87	-0.203	2.06	0.787	0.337	2.37	2.66	1.31	2.62	0.344	4.22
TCTGCTAGGTCAACGATGGTCAGCTCATCTGCTA	3.56	2.79	0.0556	1.81	0.088	3.34	2.4	2.89	1.65	2.19	4	4.36	2.19	-0.236	1.9	1.71	-1.45	2.37	-0.783	4.05
CATACAGGGTCAGGTAGGCCAGAGTAGGGACGGC	4	2.92	-0.133	2.21	0.723	4.2	3.15	2.92	0.655	2.16	0.321	2.48	0.416	0.457	1.75	2.23	0.241	3.46	0.612	3.73
CCAGACAGGTGAAAGGTAACTCAGTCTGGTACGC	0.692	0.861	-0.121	1.01	-0.274	3.53	6.06	5.9	4.26	6.73	2.07	3.2	0.403	-0.0766	1.36	0.838	0.027	1.99	0.208	1.4
TCATATAGGTAAATGCTAGGTGAAAGTTCGATCT	1.23	1.18	0.931	1.27	-0.0844	2.74	3.2	4.57	4.77	4.78	3.99	3.4	1.55	1.1	1.29	1.17	0.91	1.61	1.71	0.871
ACTAGCAGGCCAAGGGTCACTCATGATTAGTCCG	2.27	2.25	0.295	2.52	-0.498	4.38	7.52	7.48	6.27	7.65	1.25	3.63	0.294	-0.197	2.62	3	-0.0152	4.04	0.642	3.41
TCAGACAGGTGAAGTTAACTCAGGTACGCAGTCG	0.865	0.967	0.0333	0.725	-0.0783	1.17	0.534	2.18	3.93	2.75	2.34	0.646	0.282	-0.426	0.226	0.543	0.31	0.876	0.495	1.03
TCTCGGAGGACACGATAGGTCAGAGCTCGACATC	1.07	1.92	0.208	0.643	-0.585	1.5	0.595	1.43	2.09	1.52	1.4	0.606	-0.736	-0.55	0.932	0.843	-0.337	1.59	-0.7	2.66
CCAGACAGGTGCAAGGTAACTCAGTCTGGTACGC	-0.53	-0.47	-0.166	-0.568	-0.694	-0.13	0.366	0.416	-0.287	0.128	-0.395	-0.318	-0.426	-0.666	-0.0621	-0.444	-0.237	-0.146	-0.328	-0.0725
TCTAGTTGGTCACGGCGGTCACACACGACGGGTA	0.993	1.08	0.832	0.799	0.516	1.39	1.12	1.99	3.11	2.43	2.36	3.13	1.09	1.25	1.16	0.555	0.174	0.871	0.669	2.52
TGAATGAGGTTAAAGATGAGGGAACGTGGCGTCG	2.79	2.16	0.0267	1.29	0.831	3.65	3.77	4.65	2.44	4.35	2.54	2.8	0.619	0.196	0.933	1.49	0.214	2.17	0.368	2.1
ACTAGCAGGCCTAGGGTCACTCAAGATTAGTCCG	1.77	1.89	-0.469	1.82	-0.871	2.81	1.99	3.41	1.39	2.89	-0.156	0.917	-0.943	-1.16	1.39	2.65	0.0787	3.09	-0.643	2.44
ACTAGCAGCCCAAGTTTGGGTCACTCAAACAAAG	-0.21	-0.0985	-0.387	0.667	-0.605	0.976	-0.169	0.0773	-0.863	-0.372	-0.54	0.157	-0.825	-0.894	0.227	0.606	-0.424	1.19	-0.533	0.813
CAAACTAGGTCTCCGGAAGGTCAAAGTCCGCATG	2.65	3.15	2.79	3.25	0.445	3.75	2.85	3.29	0.811	2.34	5.21	4.82	0.561	0.489	2.44	3.68	1.14	3.9	0.122	3.23
CCGACTGGGGCAAAGGCTACCATACTCAGTACGA	-0.192	-0.314	-0.186	-0.213	-1.35	2.78	6.74	6.84	5.04	6.61	2.79	3.71	-0.0188	-0.284	0.531	-0.487	-0.267	-0.203	-0.204	0.812
